Experimental data published in PubChem BioAssay (NCATS).
Records with an inconclusive call do not appear. Calls of active or inactive are those of the source. Calls come from the whole dose curve; as a rule, active = well fitted curve in the direction sought with a large enough effect; inconclusive = small, poorly fitted or top-dose-only effect, or another doubt; inactive = no such curve, though single readings can be large; an effect the other way counts as inactive or inconclusive.

Tests used:
[1] = MultiTox-Fluor Cytotoxicity Assay - LYMP1-003 - Live Cells (AID 962);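 note: cells exposed to compound for 16 hours at 37 °C; cytotoxic hits lower the live-cell protease signal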
Procedure, shortened: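 qHTS, 1536-well; 2500 cells/well LYMP1-003; 5 hr 37 C settle; cpd 16 hr 37 C; MultiTox-Fluor reagent 60 min RT; live-cell protease fluor. 405/510; Hill-fit AC50; tetraoctylammonium bromide pos. ctrl.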

[2] = Cell Viability - LYMP1-003 - Assay at 24 hr (AID 963)
Procedure, shortened: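 Cells seeded at 2500/well, 5 hr at 37 C; compounds added; 24 hr at 37 C; CellTiter-Glo added, 30 min room temperature; luminescence read. Decrease in ATP taken as cytotoxicity, AC50 from Hill modelling.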

[3] = Cell Viability - LYMP1-003 - Assay at 40 hr (AID 964); note: series mostly up to about 92 µM; nearly all actives have a fitted effect of over 60% in size
Procedure, shortened: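 Cells were seeded at 2500 per well and incubated 5 hr at 37 C. Compounds were added across a concentration series and left 40 hr at 37 C. CellTiter-Glo was added for 30 min at room temperature before luminescence reading.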

[4] = Cell Viability - LYMP2-003 (AID 965);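 note: cells exposed to compounds for 24 h before reading; nearly all actives have a fitted effect of over 50% in size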
Excerpt: (§1) NIH Chemical Genomics Center [NCGC]
(§2) NIH Molecular Libraries Screening Centers Network [MLSCN]
(§3) National Institutes of Environmental Health Sciences [NIEHS]
(§4) National Toxicology Program [NTP]
(§5) We have developed a 1536-well cell-based assay for quantitative high throughput screening (qHTS) against a number of cell lines to determine in vitro cytotoxicity of small molecules. This particular assay uses a human lymphoblastoid cell line (LYMP2-003) purchased from Coriell Institute for Medical Research.
(§6) NCGC Assay Protocol Summary:
(§7) The CellTiter-Glo luminescent cell viability assay (Promega) is a homogeneous method to measure the number of viable cells in culture. The end point readout of this assay is based on quantitation of intracellular ATP, an indicator of metabolic activity, using the luciferase reaction. […]
(§8) Using the CellTiter-Glo luminescent cell viability assay, the amount of cellular ATP was measured in the lymphoblastoid cell line with complete culture medium following compound treatment for 24 hours. […] Library compounds were measured for their ability to cause acute toxicity in the cell line, as reflected by a decrease in intracellular ATP levels, in a concentration-dependent manner. […] AC50 values were determined from concentration-response data modeled with the standard Hill equation. […]
(§9) 8. Detection; Luminescence; Viewlux plate reader […]

[5] = Cell Viability - LYMP2-004 (AID 966); note: nearly all actives have a fitted effect of over 65% in size
Excerpt: as §1, §2, §3, §4
as §5, with “(LYMP2-004)” for “(LYMP2-003)”
as §6, §7, §8, §9

[6] = Cell Viability - LYMP2-005 (AID 967); note: series mostly up to about 92 µM
Excerpt: as §1, §2, §3, §4
as §5, with “(LYMP2-005)” for “(LYMP2-003)”
as §6, §7, §8, §9

[7] = Cell Viability - LYMP2-009 (AID 968); note: series mostly up to about 92 µM; nearly all actives have a fitted effect of over 55% in size
[8] = Cell Viability - LYMP2-011 (AID 969); note: nearly all actives have a fitted effect of over 60% in size
Procedure, shortened: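 2500 cells/well, 5 hr 37 C; compound added, 24 hr 37 C; CellTiter-Glo 30 min RT; luminescence. qHTS concentration-response, Hill-equation AC50. Tetraoctylammonium bromide positive control.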

[9] = Cell Viability - LYMP2-013 (AID 970); note: series mostly up to about 92 µM; nearly all actives have a fitted effect of over 55% in size
Procedure, shortened: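 qHTS; 2500 lymphoblastoid cells/well; 5 hr 37 C settle; cpd 24 hr 37 C; CellTiter-Glo, 30 min RT; luminescence. AC50 = Hill fit.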

[10] = Cell Viability - LYMP2-015 (AID 971); note: nearly all actives have a fitted effect of over 55% in size
Procedure, shortened: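 Luminescent ATP read-out (CellTiter-Glo) served as the viability measure after lymphoblastoid cells were exposed to compounds for 24 hours at 37 C. Concentration-response data were fitted with the Hill equation to give AC50.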

Measured: outcome

CC(=O)C(C)=O
inactive: all assays above

NC(=O)c1ccccc1
not listed: [6]
inactive: all other assays above
